# Results reported in ChEMBL document CHEMBL3988442, “University of Dundee, Small-Polar-MMV Screening Library” (2021).
# For some assays here: Entries with a potency or affinity are not part of this list.
# What was measured:
# Set-up in all cases: scale not given: direction of the effect not stated beside the values
# [1] = molecular target: Protein translocase subunit SecA (Escherichia coli (strain K12)) (UniProt P10408); test: Assay to Identify E. coli SecA ATPase Inhibitors; assay type: functional; conditions: 30 µM
# [2] = molecular target: T1, Ubiquitin-activating enzyme e1, putative (Leishmania donovani (strain BPK282A1)) (UniProt E9BSI1); test: Leishmania donovani Ubiquitin Activating Enzyme (LdE1); assay type: functional; conditions: 30 µM
# T1 sequence (whole entry): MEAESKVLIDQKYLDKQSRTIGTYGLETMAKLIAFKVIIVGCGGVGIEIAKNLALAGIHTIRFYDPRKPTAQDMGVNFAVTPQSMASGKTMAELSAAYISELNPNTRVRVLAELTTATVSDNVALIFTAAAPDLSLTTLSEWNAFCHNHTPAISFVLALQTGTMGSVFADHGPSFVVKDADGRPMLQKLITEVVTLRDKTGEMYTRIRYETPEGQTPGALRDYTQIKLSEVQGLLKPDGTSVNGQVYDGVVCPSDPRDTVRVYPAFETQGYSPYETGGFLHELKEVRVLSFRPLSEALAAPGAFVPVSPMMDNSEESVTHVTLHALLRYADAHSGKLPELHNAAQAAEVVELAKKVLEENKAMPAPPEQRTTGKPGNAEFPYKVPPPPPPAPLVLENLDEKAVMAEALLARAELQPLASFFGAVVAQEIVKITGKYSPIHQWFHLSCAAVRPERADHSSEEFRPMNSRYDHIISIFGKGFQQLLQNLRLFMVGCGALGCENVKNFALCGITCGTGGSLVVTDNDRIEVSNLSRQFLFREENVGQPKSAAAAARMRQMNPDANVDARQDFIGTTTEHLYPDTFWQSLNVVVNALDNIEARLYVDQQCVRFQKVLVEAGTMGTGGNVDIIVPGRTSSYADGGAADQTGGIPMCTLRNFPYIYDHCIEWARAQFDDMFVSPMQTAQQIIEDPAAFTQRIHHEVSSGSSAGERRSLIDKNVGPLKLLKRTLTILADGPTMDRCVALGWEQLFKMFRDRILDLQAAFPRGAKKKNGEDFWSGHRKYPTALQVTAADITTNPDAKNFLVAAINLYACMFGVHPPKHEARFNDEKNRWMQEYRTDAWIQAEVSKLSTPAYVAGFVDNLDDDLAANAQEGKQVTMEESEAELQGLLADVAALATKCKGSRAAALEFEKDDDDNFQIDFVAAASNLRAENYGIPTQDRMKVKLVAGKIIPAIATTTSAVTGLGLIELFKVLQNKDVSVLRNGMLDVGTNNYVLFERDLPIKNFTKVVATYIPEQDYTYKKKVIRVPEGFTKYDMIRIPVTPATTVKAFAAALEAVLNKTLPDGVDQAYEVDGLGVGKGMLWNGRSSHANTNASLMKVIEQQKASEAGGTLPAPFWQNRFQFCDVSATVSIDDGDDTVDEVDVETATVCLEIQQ
# [3] = molecular target: AMP-activated protein kinase, AMPK (Homo sapiens) (UniProt P54646+O43741+P54619+Q9UGJ0+Q9Y478+Q13131+Q9UGI9); test: AMP-dependent Kinase enzyme assay. An in vitro enzyme assay that detects ADP turnover that is directly proportional to AMPK activity. This uses naive AMPK that is activated during the assay with MK-8722; assay type: functional; conditions: 30 µM
# [4] = molecular target: Sialic acid-binding Ig-like lectin 9 (Homo sapiens) (UniProt Q9Y336); test: Hs-Siglec9 ALPHAscreen SOP 20170721; conditions: 10 µM
# [5] = tested on: Trypanosoma cruzi; test: Trypanosoma cruzi phosphomannomutase and mannose-1-phosphate guanylyltransferase assay; assay type: functional; conditions: 10 µM
# [6] = molecular target: T2, Arginase-2, mitochondrial (Homo sapiens) (UniProt P78540); test: in vitro enzyme assay to detect the production of urea directly proportional to the activity of Arginase II; assay type: functional; conditions: 33.3 µM; note: in the data most compounds retested in dose-response had high values
# T2 sequence (whole entry): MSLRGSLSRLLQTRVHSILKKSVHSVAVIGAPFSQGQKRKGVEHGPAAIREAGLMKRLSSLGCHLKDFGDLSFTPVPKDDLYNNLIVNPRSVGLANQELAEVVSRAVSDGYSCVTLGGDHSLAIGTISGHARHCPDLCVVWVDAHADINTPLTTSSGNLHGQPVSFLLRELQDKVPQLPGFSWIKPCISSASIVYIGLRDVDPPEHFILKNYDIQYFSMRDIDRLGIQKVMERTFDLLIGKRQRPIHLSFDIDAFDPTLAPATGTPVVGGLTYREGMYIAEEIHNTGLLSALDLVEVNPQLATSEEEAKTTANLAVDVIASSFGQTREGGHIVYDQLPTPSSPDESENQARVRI
# [7] = molecular target: T3, Proteasome subunit beta (Trypanosoma cruzi) (UniProt O96673); test: Trypanosoma cruzi proteasome chymotrypsin-like activity (TcProtChymo) assay.; note: in the data most compounds retested in dose-response had high values; assay type: functional; conditions: 9.37 µM
# T3 sequence (whole entry): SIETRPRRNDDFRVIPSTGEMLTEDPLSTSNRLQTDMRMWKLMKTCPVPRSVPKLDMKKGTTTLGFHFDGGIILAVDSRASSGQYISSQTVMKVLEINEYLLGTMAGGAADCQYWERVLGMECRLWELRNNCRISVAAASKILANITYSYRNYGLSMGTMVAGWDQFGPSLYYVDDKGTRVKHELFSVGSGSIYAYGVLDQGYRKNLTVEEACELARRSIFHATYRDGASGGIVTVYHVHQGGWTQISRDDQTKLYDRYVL
# [8] = species: Homo sapiens; test: To identify inhibition of the IFN signalling (Jak-Stat) pathway via expression of an eGFP reporter gene under the control of an IFN-stimulated response element (ISRE) containing MxA promoter.; assay type: functional; conditions: 30 µM
# [9] = molecular target: T4, Tyrosyl-tRNA synthetase, putative (Trypanosoma cruzi (strain CL Brener)) (UniProt Q4DSP6); test: Trypanosoma cruzi tyrosyl tRNA synthetase (TcYRS) _High Tyrosine SOP; assay type: functional; conditions: 30 µM; note: in the data most compounds retested in dose-response had high values
# T4 sequence (whole entry): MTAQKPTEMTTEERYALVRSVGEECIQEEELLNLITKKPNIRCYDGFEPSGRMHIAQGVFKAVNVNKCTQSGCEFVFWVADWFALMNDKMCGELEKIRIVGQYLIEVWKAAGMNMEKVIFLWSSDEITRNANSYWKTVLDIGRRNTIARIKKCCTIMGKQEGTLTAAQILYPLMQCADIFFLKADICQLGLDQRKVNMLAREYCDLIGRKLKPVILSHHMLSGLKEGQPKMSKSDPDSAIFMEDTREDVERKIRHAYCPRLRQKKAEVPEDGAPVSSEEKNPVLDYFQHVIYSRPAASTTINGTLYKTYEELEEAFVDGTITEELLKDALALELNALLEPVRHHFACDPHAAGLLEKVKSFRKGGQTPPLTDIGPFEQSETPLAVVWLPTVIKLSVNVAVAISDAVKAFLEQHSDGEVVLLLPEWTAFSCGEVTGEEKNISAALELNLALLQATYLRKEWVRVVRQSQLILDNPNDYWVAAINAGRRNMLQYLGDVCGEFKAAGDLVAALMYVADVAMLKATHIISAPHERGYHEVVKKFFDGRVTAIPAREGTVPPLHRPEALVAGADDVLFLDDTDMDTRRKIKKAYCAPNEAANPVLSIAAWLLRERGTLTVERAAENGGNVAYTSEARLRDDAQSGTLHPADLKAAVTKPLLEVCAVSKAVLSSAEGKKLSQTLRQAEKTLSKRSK
# [10] = molecular target: T4, Tyrosyl-tRNA synthetase, putative (Trypanosoma cruzi (strain CL Brener)); test: Trypanosoma cruzi tyrosyl tRNA synthetase (TcYRS) SOP; assay type: functional; conditions: 30 µM
# [11] = molecular target: Chromo domain-containing protein 1 (Saccharomyces cerevisiae (strain ATCC 204508 / S288c) (Baker's yeast)) (UniProt P32657); test: ScCHD-1 Enzyme Inhibition Assay; assay type: functional; conditions: 30 µM; note: in the data most compounds retested in dose-response had high values
# Chain of Chromo domain-containing protein 1 (Saccharomyces cerevisiae (strain ATCC 204508 / S288c) (Baker's yeast)) (P32657 whole entry, the tested form may be a part): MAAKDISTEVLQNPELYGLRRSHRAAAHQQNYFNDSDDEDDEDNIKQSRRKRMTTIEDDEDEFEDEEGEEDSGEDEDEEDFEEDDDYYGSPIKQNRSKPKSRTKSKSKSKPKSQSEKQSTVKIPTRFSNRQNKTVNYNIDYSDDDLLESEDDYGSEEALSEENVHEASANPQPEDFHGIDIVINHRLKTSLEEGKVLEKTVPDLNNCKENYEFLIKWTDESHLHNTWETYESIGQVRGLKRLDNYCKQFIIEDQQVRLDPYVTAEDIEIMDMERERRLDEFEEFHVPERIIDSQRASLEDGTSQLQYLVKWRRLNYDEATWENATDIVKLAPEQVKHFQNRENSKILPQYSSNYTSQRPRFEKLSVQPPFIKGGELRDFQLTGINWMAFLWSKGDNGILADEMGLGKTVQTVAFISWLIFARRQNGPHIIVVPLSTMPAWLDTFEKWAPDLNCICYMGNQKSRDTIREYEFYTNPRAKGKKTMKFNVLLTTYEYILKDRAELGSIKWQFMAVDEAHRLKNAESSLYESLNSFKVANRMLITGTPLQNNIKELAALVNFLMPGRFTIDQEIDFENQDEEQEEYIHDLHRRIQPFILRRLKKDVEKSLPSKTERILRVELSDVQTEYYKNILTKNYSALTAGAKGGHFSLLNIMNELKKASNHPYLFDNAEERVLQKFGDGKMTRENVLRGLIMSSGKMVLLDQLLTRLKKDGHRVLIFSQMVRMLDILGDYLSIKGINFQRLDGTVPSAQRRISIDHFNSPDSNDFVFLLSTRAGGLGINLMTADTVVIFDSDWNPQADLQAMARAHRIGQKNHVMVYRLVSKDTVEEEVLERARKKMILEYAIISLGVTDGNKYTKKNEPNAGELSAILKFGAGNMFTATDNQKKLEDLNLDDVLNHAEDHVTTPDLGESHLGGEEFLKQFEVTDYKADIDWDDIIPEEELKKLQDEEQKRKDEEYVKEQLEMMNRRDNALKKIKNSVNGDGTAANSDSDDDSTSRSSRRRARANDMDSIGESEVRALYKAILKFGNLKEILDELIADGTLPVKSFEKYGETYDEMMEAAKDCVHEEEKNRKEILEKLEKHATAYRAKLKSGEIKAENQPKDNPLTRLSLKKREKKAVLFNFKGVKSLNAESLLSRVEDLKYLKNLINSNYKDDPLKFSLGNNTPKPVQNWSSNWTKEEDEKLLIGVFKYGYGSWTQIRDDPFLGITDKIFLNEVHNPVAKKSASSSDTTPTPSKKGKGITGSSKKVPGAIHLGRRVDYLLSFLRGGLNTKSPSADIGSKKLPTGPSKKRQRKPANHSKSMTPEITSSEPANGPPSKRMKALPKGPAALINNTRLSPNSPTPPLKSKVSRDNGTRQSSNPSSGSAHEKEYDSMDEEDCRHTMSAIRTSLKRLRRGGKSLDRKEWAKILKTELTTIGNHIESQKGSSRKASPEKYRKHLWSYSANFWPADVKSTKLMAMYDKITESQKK
# Chain of Sialic acid-binding Ig-like lectin 9 (Homo sapiens) (Q9Y336 whole entry): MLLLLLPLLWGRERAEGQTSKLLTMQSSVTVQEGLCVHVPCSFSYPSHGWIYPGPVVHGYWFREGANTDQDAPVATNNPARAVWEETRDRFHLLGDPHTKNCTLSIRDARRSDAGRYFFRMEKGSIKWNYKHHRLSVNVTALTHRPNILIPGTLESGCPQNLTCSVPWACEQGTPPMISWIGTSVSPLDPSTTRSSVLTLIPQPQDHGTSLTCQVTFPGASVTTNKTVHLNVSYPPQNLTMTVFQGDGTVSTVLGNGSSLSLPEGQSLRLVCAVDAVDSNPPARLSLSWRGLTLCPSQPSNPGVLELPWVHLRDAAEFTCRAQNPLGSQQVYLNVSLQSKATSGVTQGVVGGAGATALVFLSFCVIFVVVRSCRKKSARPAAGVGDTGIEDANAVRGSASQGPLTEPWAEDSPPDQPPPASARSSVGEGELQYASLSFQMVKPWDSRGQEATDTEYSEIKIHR
# Chain of Protein translocase subunit SecA (Escherichia coli (strain K12)) (P10408 whole entry): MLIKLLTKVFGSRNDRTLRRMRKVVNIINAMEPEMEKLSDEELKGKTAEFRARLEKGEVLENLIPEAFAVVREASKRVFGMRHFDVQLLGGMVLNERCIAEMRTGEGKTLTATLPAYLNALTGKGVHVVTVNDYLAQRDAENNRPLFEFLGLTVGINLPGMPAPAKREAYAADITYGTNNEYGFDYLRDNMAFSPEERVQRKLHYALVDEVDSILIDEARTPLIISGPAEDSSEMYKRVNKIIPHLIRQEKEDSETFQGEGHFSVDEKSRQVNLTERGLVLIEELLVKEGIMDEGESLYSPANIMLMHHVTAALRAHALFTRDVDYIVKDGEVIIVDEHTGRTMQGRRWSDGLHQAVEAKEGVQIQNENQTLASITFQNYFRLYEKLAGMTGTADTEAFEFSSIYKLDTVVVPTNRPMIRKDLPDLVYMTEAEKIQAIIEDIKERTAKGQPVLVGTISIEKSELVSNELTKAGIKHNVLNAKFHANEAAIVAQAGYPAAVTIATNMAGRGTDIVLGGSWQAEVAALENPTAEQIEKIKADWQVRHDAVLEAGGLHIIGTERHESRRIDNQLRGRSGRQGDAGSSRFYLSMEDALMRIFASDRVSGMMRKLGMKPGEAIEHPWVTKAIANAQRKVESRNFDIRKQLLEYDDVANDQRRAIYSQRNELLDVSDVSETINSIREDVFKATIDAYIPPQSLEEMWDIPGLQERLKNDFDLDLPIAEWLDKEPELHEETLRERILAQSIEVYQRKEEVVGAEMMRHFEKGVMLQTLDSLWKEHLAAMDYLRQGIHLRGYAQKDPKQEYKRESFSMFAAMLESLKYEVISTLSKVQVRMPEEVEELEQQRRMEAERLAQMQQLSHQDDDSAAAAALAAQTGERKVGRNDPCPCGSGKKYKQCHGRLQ
Structure (SMILES),Percent Effect [1],Percent Effect [2],Percent Effect [3],Percent Effect [4],Percent Effect [5],Percent Effect [6],Percent Effect [7],Percent Effect [8],Percent Effect [9],Percent Effect [10],Percent Effect [11]
CN(C)CCNC(=O)c1ccc(OC2CCN(S(C)(=O)=O)CC2)c(Cl)c1,-6.99%,18.9%,-3.92%,19.3%,8.5%,3.23%,13.8%,-5.52%,7.53%,21%,-4.57%
CC(C(=O)NCc1cccc(N2CC=CC2)c1)n1cccn1 (configuration not stated),-6.41%,0%,3.53%,1.65%,-1.5%,-1.15%,-1.5%,22.9%,0.49%,-2.44%,-1.88%
Cc1nn(C)c(N2CCOCC2)c1CNC(c1cccs1)C(C)C (configuration not stated),-2.38%,21.1%,-9.37%,-0.827%,1.59%,1.8%,12.6%,-16.1%,10.3%,28.4%,-6.09%
O=S(=O)(Cc1ccccc1F)NCCN1CCOCC1,-4.08%,8%,-0.989%,-5.08%,-3.02%,-1.04%,12.6%,-12.7%,-1.64%,6.17%,-1.76%
CCOCCOC(C)C(=O)NCc1cn2cc(Br)ccc2n1 (configuration not stated),-0.315%,0%,8.27%,0.478%,1.27%,1.18%,9.68%,-18%,5.32%,10.4%,-1.5%
CC1c2ncc(CN3CCN(C)CC3)n2CCN1Cc1cccnc1 (configuration not stated),-2.48%,8%,-3.01%,1.22%,5.41%,-51.8%,7.35%,-9.88%,5.21%,5%,-7.93%
CN(C)C(=O)c1ccc2c(c1)N(C)C(CC(=O)NC(C)(C)CO)CO2 (configuration not stated),-8.01%,-4.17%,-3.33%,3.27%,-2.82%,-2.21%,10.7%,-2.49%,-2.1%,-5.13%,0.823%
Nc1nc(CN2CCOC(Cn3cncn3)C2)nc2ccccc12 (configuration not stated),-2.89%,0%,2.62%,-2.89%,-1.02%,0.924%,-7.18%,0.0129%,1.98%,3.66%,6.29%
CC(NC(=O)NCCCn1cccn1)c1cccnc1 (configuration not stated),-4.3%,-2.67%,-0.757%,-5.85%,-4.77%,-3.12%,7.85%,1.99%,-1.64%,-6.17%,6.57%
Cc1cccc(COC[C@H]2CC[C@H]3[C@H](CCN3C(=O)CC3CC3)O2)n1,-5.92%,10.7%,7.31%,-1.34%,-1.57%,5.36%,6.96%,15.9%,7.45%,19.2%,-5.1%
CCc1ccc(S(=O)(=O)Nc2cc(OC)c(OC)cc2C(=O)O)s1,-4.39%,13.2%,5.52%,-13.6%,-8.12%,2.16%,8.54%,8.65%,-7.39%,-1.24%,-5.49%
COc1ccc(-c2csc(N)c2C#N)cc1OC,-2.5%,6.67%,-9.01%,5.81%,4.91%,-6.16%,7.02%,12.1%,1.06%,0%,-1.98%
N#Cc1cccnc1NCCNC(=O)N1CCCSCC1,-3.35%,2.7%,-4.19%,3.38%,8.11%,-2.38%,14.3%,-19.3%,3.7%,12.2%,-6.59%
O=C(c1cccs1)N1CCC(Cn2nc(-c3ccco3)ccc2=O)CC1,0.0559%,6.76%,15.8%,0.867%,-6.92%,3.02%,26.8%,13.6%,10.8%,14.3%,1.29%
Cn1cnnc1C1CCCN(C(=O)c2n[nH]c3ccccc23)C1 (configuration not stated),-3.18%,18.2%,-8.06%,-14.8%,5.19%,-3.16%,13.8%,-1.86%,8.57%,32.9%,-21.5%
CC(=O)N1CCCC1c1nnc2n1CCCCC2 (configuration not stated),-8.8%,-32.4%,1.68%,-1.76%,-0.195%,5.42%,6.85%,5.46%,7.92%,13.4%,-5.77%
CNc1oc(-c2cc(S(=O)(=O)N3CCCCCC3)c(C)o2)nc1C#N,-5.54%,-9.33%,2.78%,2.42%,5.5%,-3.35%,11.3%,8.06%,1.06%,10.3%,-7.07%
Cc1nc(-c2ccccc2)n(CC(=O)NCC(C)C)n1,-1.39%,13.5%,-9.59%,-7.18%,-7.08%,-4.01%,1.62%,19.8%,5.42%,13.6%,-5.55%
Cc1ccc(-c2ncc(C(=O)NCCNc3ncccn3)s2)c(C)c1,-2.83%,5.41%,2.58%,1.25%,7.83%,-2.4%,1.8%,11.8%,5.42%,16.1%,-8.22%
CC(C)n1cnc2c1C(C(=O)NCCC#N)N(Cc1ccccc1)CC2 (configuration not stated),-5.9%,16%,-5.79%,0.457%,4.44%,-40%,14%,-0.451%,2.08%,15%,-7.21%
CC(Cn1cccn1)NC(=O)NCCc1ccc(Cl)s1 (configuration not stated),-0.239%,22.8%,0.135%,-8.1%,-0.283%,1.52%,9.75%,5.52%,3.45%,16.5%,-2.95%
N#Cc1ccnc(N2CCN(CC(O)c3cccc(F)c3)CC2)c1 (configuration not stated),-4.31%,2.7%,0.651%,-0.828%,-3.42%,3.72%,2.83%,-1.26%,5.38%,11.1%,-2.53%
